Experimental data from PubChem BioAssay.
Results with a measured potency or affinity are listed apart. Results filed as inconclusive are left out. Activity calls are given as the source filed them. Unless noted, how the calls were made is not given here.

Columns and labels:
[1] = cytotoxicity in PAX8-dependent RMG-1 cells, dose response, cell-based, cherry-pick (AID 687029;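 active means signal drop whose fitted half-maximal concentration is at most twice the top valid dose, in every test run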;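 further: cells exposed to compound for 96 hours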)
[2] = inhibitors of CMV-promoter luciferase reporter, dose response, counter-screen for Pax8 inhibitor project, cell-based, HEK293, luminescence, dry powder (AID 743020;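 active means signal-lowering compounds whose fitted half-maximal concentration is at or below twice the top tested dose in every run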;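 further: HEK293 cells stably expressing the CMV luciferase reporter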)
[3] = non-specific cell cytotoxicity, dose response, cytotoxicity control for PAX8 inhibitor project, plate reader, dry powder samples (AID 743021)
[4] = IGROV1 ovarian cancer cell cytotoxicity, dose response, PAX8 inhibitor project, plate reader, dry powder samples (AID 743043);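 further: more negative means fewer viable cells or more cytotoxicity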
[5] = NIH:OVCAR-3 ovarian cancer cell cytotoxicity, dose response, PAX8 inhibitor project, plate reader, dry powder samples (AID 743044); conditions: max activity: at 35 µM, active compounds read low unless noted
[6] = IOSE-T80 ovarian epithelial cell cytotoxicity, dose response, cytotoxicity control for PAX8 inhibitor project, plate reader, dry powder samples (AID 743045);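 further: 0% = neutral control median and -100% = positive control median; more negative values mean more cell killing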
[7] = A2780 ovarian cancer cell cytotoxicity, dose response, cytotoxicity control, plate reader, dry powder samples (AID 743046);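 further: 0% = neutral control wells and -100% = cytotoxic reference compound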
[8] = cytotoxicity in OVCAR8 ovarian cancer cells, dose response, PAX8 project, cell-based, plate reader, dry powder samples (AID 743197)

Measured: max activity

Cc1cc(C(=O)Nc2cccc3c2O[C@H](CN(C)Cc2ccc(Oc4ccccc4)cc2)[C@@H](C)CN([C@H](C)CO)C3=O)n(C)n1
inactive: [1] | [2] | [3] | [4] | [5] -26.8% [at 16 µM, active compounds read low] | [6] | [7]

Cc1ccc(S(=O)(=O)Nc2ccc3c(c2)C(=O)N([C@H](C)CO)C[C@@H](C)[C@H](CN(C)Cc2ccc(C(F)(F)F)cc2)OCCCC[C@@H](C)O3)cc1
inactive: [1] | [2] | [3] | [4] | [5] 6.08% [at 0.5 µM, active compounds read low] | [6] | [7] | [8]

COc1ccc([N+](=O)[O-])c(S(=O)(=O)c2ccccc2)n1
inactive: [1] | [2] | [3]

C[C@@H]1CN([C@@H](C)CO)S(=O)(=O)c2ccc(C#Cc3ccc(F)cc3)cc2O[C@@H]1CN(C)C(=O)NC1CCCCC1
inactive: [1] | [2] | [3] | [4] | [5] 23.4% [at 1 µM, active compounds read low] | [6] | [7] | [8]

CCOc1ccc2c(c1)C(C)=CC(C)(C)N2S(=O)(=O)c1ccc(NC(C)=O)cc1
inactive: [1] | [2] | [3]

C[C@@H]1CN([C@@H](C)CO)C(=O)c2cc(NC(=O)Nc3ccc(C(F)(F)F)cc3)ccc2O[C@@H](C)CCCCO[C@@H]1CN(C)CC1CCCCC1
inactive: [1] | [2] | [3] | [4] | [5] 15.9% | [6] | [7] | [8]

O=C(Nc1ccc(Cl)cc1)/C(=C/c1cccc(O)c1)c1nc2ccccc2s1
inactive: [1] | [2] | [3]

COc1ccc(S(=O)(=O)Nc2ccc3c(c2)CC(=O)N([C@H](C)CO)C[C@H](C)[C@@H](CN(C)Cc2ccc(Cl)c(Cl)c2)O3)cc1
inactive: [1] | [2] | [3] | [4] | [5] 16.2% [at 16 µM, active compounds read low] | [6] | [7] | [8]

COc1cccc(S(=O)(=O)N(C)C[C@@H]2OCc3ccccc3-c3c(n(C)c4ccccc34)C(=O)N([C@H](C)CO)C[C@@H]2C)c1
inactive: [1] | [2] | [3] | [4] | [5] -14.8% | [6]

COc1cc(C2C3=C(COC3=O)OC(C)(C)Oc3cc4c(cc32)OCO4)cc(OC)c1OC (configuration not stated)
inactive: [1] | [2] | [3]

COc1ccc(S(=O)(=O)Nc2ccc3c(c2)C(=O)N([C@H](C)CO)C[C@@H](C)[C@H](CN(C)C(=O)Nc2ccc(C(F)(F)F)cc2)OCCCC[C@H](C)O3)cc1
inactive: [1] | [2] | [3] | [4] | [5] -37.1% | [6] | [8]

O=C1/C(=C/c2ccccc2)SC(=S)N1CC(=O)N1CCCCC1c1cccnc1 (configuration not stated)
not listed: [8]
inactive: all other assays above

C[C@H](CO)N1C[C@H](C)[C@@H](CN(C)CC2CCCCC2)Oc2c(NC(=O)CCCCCC(=O)Nc3ccccc3N)cccc2C1=O
inactive: [1] | [2] | [3] | [4] | [5] 16% [at 1 µM, active compounds read low] | [6] | [7]

C[C@H]1CN([C@@H](C)CO)C(=O)Cc2cc(NC(=O)C3CC3)ccc2O[C@@H]1CN(C)Cc1ccc(-c2ccccc2)cc1
inactive: [1] | [2] | [3] | [4] | [6]

C[C@H](CO)N1C[C@H](C)[C@@H](CN(C)Cc2ccc(Cl)c(Cl)c2)Oc2ccc(NC(=O)Nc3ccc(F)cc3)cc2CC1=O
inactive: [1] | [2] | [3] | [4] | [5] -44% | [6]

COc1ccc(CN(C)C[C@H]2OCCCC[C@H](C)Oc3ccc(NC(=O)Nc4ccc(C(F)(F)F)cc4)cc3C(=O)N([C@H](C)CO)C[C@@H]2C)cc1
inactive: [1] | [2] | [3] | [4] | [5] -28.6% [at 8 µM, active compounds read low] | [6] | [7] | [8]

COc1ccc(CN(C)C[C@H]2Oc3ccc(NC(=O)Nc4ccc5c(c4)OCO5)cc3CC(=O)N([C@H](C)CO)C[C@H]2C)cc1
inactive: [1] | [2] | [3] | [4] | [5] -9.48% [at 18 µM, active compounds read low] | [6] | [7] | [8]

Cc1ccc(S(=O)(=O)Nc2ccc3c(c2)C(=O)N([C@@H](C)CO)C[C@@H](C)[C@@H](CN(C)S(=O)(=O)c2ccc(Cl)cc2)OCCCC[C@@H](C)O3)cc1
inactive: [1] | [2] | [3] | [4] | [5] -15% | [6] | [8]

O=C(Nc1ccc(C(F)(F)F)cc1)Nc1ccc2c(c1)[C@H]1C[C@H](CC(=O)N3CCc4ccccc4C3)O[C@H](CO)[C@H]1O2
inactive: [1] | [2] | [3] | [4] | [5] 20.8% [at 0.5 µM, active compounds read low] | [6] | [8]

O=c1cc(C(Cl)(Cl)Cl)oc2c1ccc1ccccc12
inactive: [1] | [2] | [3]

Cc1ccc(CCc2nnc(SCC(=O)Nc3cccc(Cl)c3)n2-c2ccccc2)o1
inactive: [1] | [2] | [3]

C[C@@H]1CCCCO[C@@H](CN(C)Cc2ccc(Cl)c(Cl)c2)[C@H](C)CN([C@H](C)CO)C(=O)c2cc(NC(=O)Nc3ccc(C(F)(F)F)cc3)ccc2O1
inactive: [1] | [2] | [3] | [4] | [5] 52.8% [at 0.26 µM, active compounds read low] | [6] | [7] | [8]

O=[N+]([O-])c1cc2c(ccc3occc32)o1
inactive: [1] | [2] | [3]

CCC(=O)N1CCN(c2ccc(NC(=O)c3ccc([N+](=O)[O-])o3)cc2)CC1
inactive: [1] | [2] | [3]

CNc1ccc(Br)cc(C(=O)/C=C/c2cc(OC)ccc2OC)c1=O
inactive: [1] | [2] | [3]

O=S(=O)(c1ccccc1)N1CCCCN2[C@H](CO)[C@H](c3ccc(-c4ccccc4F)cc3)[C@H]2C1
inactive: [1] | [2] | [3] | [4] | [5] -5.95% | [6] | [7]

C[C@@H]1CCCCO[C@@H](CN(C)Cc2ccc(C(F)(F)F)cc2)[C@H](C)CN([C@H](C)CO)C(=O)c2cc(NS(=O)(=O)c3cccs3)ccc2O1
inactive: [1] | [2] | [3] | [4] | [5] -15.8% | [6] | [7] | [8]

Cc1cc(C)n(-c2nc(NCCN(C)C)c3c4c(sc3n2)CCCC4)n1
inactive: [1] | [2] | [3]

BrC(=C\c1ccccc1)/C=N/n1cnnc1
inactive: [1] | [2] | [3]

CN(N=Nc1nc[nH]c1C(N)=O)C1CCCCC1
inactive: [1] | [2] | [3]

COc1ccc(S(=O)(=O)Nc2ccc3c(c2)C(=O)N([C@H](C)CO)C[C@H](C)[C@@H](CN(C)Cc2ccc(C(F)(F)F)cc2)OCCCC[C@H](C)O3)cc1
inactive: [1] | [2] | [3] | [4] | [5] -20.9% [at 0.5 µM, active compounds read low] | [6] | [7] | [8]

O=C(Nc1cccc(Cl)c1)Nc1nnc(CSCCOc2ccc(Cl)cc2)s1
inactive: [1] | [2] | [3] | [4]

Oc1ccc(C[C@H]2CNC(=S)N2CC2CCCN2C[C@H](Cc2ccc(O)cc2)N2C[C@H](Cc3ccc(O)cc3)N(CC3CCCCC3)C2=S)cc1 (some centres not stated)
inactive: [1] | [2] | [3]

Cc1ccc(S(=O)(=O)Nc2cccc3c2O[C@@H](CN(C)Cc2ccc(Oc4ccccc4)cc2)[C@@H](C)CN([C@H](C)CO)C3=O)cc1
inactive: [1] | [2] | [3] | [4] | [5] 15.8% [at 1 µM, active compounds read low] | [6] | [7] | [8]

COc1ccc(C(=O)CCS(=O)(=O)c2ccc(C)cc2)cc1OC
inactive: [1] | [2] | [3]

Cc1ccc(S(=O)(=O)Nc2ccc3c(c2)CC(=O)N([C@@H](C)CO)C[C@H](C)[C@@H](CN(C)C(=O)Nc2ccc(C(F)(F)F)cc2)O3)cc1
inactive: [1] | [2] | [4] | [5] 7.6% [at 2.1 µM, active compounds read low] | [6] | [7] | [8]

O=C(Nc1ccc(F)cc1)N1CCCCN2[C@@H](CO)[C@@H](c3ccc(C#Cc4ccccc4)cc3)[C@@H]2C1
inactive: [1] | [2] | [3] | [7] | [8]

Cc1ccc(S(=O)(=O)Nc2ccc3c(c2)nc(CCN2CCCC2)n3C)cc1
not listed: [5] | [8]
inactive: all other assays above

COc1ccc(S(=O)(=O)N(C)C[C@H]2OCCCC[C@H](C)Oc3ccc(NS(=O)(=O)c4ccc(F)cc4)cc3C(=O)N([C@@H](C)CO)C[C@@H]2C)cc1
inactive: [1] | [2] | [4] | [6] | [7]

C[C@H]1CCCCO[C@H](CN(C)C(=O)C2CCCCC2)[C@@H](C)CN([C@@H](C)CO)C(=O)c2cc(NC(=O)Nc3ccc(F)cc3)ccc2O1
inactive: [1] | [2] | [3] | [5] -23.8% | [6] | [7] | [8]
